Data from PubChem BioAssay AID701 (PCMD, 2007).
Among all 33,000 compounds or so, about 70 (0.2%) were called active. A selection follows. Values without a mark were called inactive. Cut-off read from the data, not from the text of the source: active = inhibition above about 30%; inactive = the rest.

These compounds were tested against Coagulation factor XII (Homo sapiens) (UniProt P00748) (assay: human FXIIa protease inhibitors, primary screen, biochemical, single well (AID 701;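 note: 0% = enzyme with vehicle only and 100% = no enzyme blank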)). Details: purified human FXIIa, AMC substrate fluorescence, 2 h; at 10 µM; active compounds read high.
Coagulation factor XII (Homo sapiens), sequence (P00748 20-372 limits assumed): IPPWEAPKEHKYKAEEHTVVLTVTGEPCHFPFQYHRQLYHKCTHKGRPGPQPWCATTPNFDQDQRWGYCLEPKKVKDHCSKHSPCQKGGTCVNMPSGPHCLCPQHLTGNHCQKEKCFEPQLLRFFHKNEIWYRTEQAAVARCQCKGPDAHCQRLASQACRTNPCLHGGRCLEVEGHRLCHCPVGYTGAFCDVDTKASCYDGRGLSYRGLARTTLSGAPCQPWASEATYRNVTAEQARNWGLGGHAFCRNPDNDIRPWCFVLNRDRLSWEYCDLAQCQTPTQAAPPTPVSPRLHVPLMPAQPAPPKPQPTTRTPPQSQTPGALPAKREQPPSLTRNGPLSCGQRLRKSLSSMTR
Coagulation factor XII (Homo sapiens), sequence (P00748 373-615 limits assumed): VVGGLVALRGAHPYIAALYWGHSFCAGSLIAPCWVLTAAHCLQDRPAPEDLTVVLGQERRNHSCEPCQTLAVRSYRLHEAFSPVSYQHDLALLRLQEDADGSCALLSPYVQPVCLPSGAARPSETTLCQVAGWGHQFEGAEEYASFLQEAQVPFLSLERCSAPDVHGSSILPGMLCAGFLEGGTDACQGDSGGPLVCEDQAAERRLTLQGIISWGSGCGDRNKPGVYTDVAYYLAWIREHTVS

Compound	inhibition
COc1cc2c(cc1OC)C(C(=O)NCc1ccco1)C1c3ccccc3CCN1C2=O (stereo unspecified)	7.77%
COCCN(C(=O)c1ccco1)c1nnc(-c2ccc(OC)cc2)s1	7.18%
CCCCN1C(=O)CC(N2CCOCC2)C1=O (stereo unspecified)	4.3%
Cc1cccc(NC(=O)Cn2cc(C(=O)c3ccco3)c3ccccc32)c1	-10.1%
Cc1ccc(N(CC(=O)Nc2cc(C)cc(C)c2)S(=O)(=O)c2cccc3nonc23)cc1	17.2%
COc1ccc(-c2cc3nc(C)c(CCC(=O)NC(C)CCc4ccco4)c(C)n3n2)c(OC)c1 (stereo unspecified)	-1.94%
CC1=C(C(N)=O)C(c2sccc2C)n2nnnc2N1 (stereo unspecified)	3.63%
CCOC(=O)c1nnn(-c2nonc2-n2cccc2)c1CN1CCC(C(=O)OCC)CC1	0.91%
O=C(CC1(O)C(=O)N(CN2CCOCC2)c2ccccc21)c1ccccc1 (stereo unspecified)	-13.4%
CCOCCCNC(=O)C(NC(=O)c1ccc(=O)[nH]c1)c1ccc(C)cc1 (stereo unspecified)	-13.5%
CC(O)CN(Cc1ccc(Cl)cc1)CC(C)O (stereo unspecified)	4.36%
COc1ccc(N(CC(=O)NC2CCCCC2)S(=O)(=O)c2c(C)[nH]c(=O)[nH]c2=O)cc1	6%
CC(=O)N1CCCc2cc(S(=O)(=O)CCC(=O)N3CCN(c4ccccc4)CC3)ccc21	-16.3%
O=C1CSC(c2cccc(F)c2)N1c1ccc(O)cc1 (stereo unspecified)	20.5%
CC(=O)c1c(C)[nH]c(C(=O)NCc2ccc(C)cc2)c1C	5.44%
Cn1c(=O)n(CCc2ccccc2)c(=O)c2c1nc1n2CCCN1c1ccccc1	-0.18%
O=C1CSC(c2ccc(Cl)cc2)N1 (stereo unspecified)	-6.79%
OC(COc1cccc(OCC(O)CN2CCCC2)c1)CN1CCCC1 (stereo unspecified)	1.91%
COc1cccc(NC(=O)Cc2ccc(C)cc2)c1	3.98%
COc1cc(CC(=O)NCc2cccs2)cc(OC)c1OC	12%
Brc1ccc(Nc2c3c(nc4ncnn24)CCC3)cc1	-0.85%

Compound	inhibition
CCN1CCN(C(c2cccnc2)c2cc(Cl)c3cccnc3c2O)CC1 (stereo unspecified)	11.8%
O=S(=O)(NCCNS(=O)(=O)c1ccccc1)c1ccccc1	15.1%
CCC(=O)NC(Nc1cc(C)ccn1)(C(F)(F)F)C(F)(F)F	5.79%
CCCNC(=O)c1ccccc1NC(=O)CSCc1ccc(OC)cc1	0.92%
CCCNC(=O)CN(Cc1ccccc1F)S(=O)(=O)c1ccc(C)cc1	16.6%
CC(=O)Nc1ccc(S(=O)(=O)N2CCSCC2)cc1	3.77%
Cc1cc(SCC(=O)c2ccccc2)nc(SCC(=O)c2ccccc2)n1	-15.6%
Cc1ccc(CCN2CC(C(=O)O)CC2=O)cc1 (stereo unspecified)	9.91%
O=C(NCCc1ccccc1)c1ccc(OCCOc2ccccc2)cc1	5.87%
CCOC(=O)c1[nH]cnc1C(=O)NC1CCCCC1	1.72%
COCCn1c(SCc2nc3cc(OC)c(OC)cc3c(=O)[nH]2)nnc1-c1ccncc1	3.73%
Cn1nnnc1SCC(=O)Nc1ccccc1C(=O)NC1CC1	-1.23%
O=S(=O)(N1CCCCC1)N1CCNCC1	4.16%
Cc1cc(C(=O)OC(C)C(=O)Nc2cccc(S(=O)(=O)N3CCOCC3)c2)c(C)o1 (stereo unspecified)	8.04%
CCn1c(SCC(=O)Nc2ccc(OC)c(OC)c2)nnc1-c1c[nH]c2ccccc12	5.25%
COc1cc(OC)cc(-c2cc3nc(C4CCN(C(=O)OC(C)(C)C)CC4)cc(=O)n3[nH]2)c1	-5.3%
COc1ccc(C2=NOC3(CC(=O)N(c4ccc(Cl)cc4)C3=O)C2)c(OC)c1 (stereo unspecified)	-13.9%
Cc1cccc(-n2ncc3c(N4CCc5ccccc54)ncnc32)c1	4.16%
Cn1ccs/c1=N\S(=O)(=O)c1ccc(C(C)(C)C)cc1	6.13%
CC(CN1CCOCC1)c1ccccc1 (stereo unspecified)	7.84%
CCn1c(=O)c(=O)n(CC)c2cc(S(=O)(=O)N3CCc4ccccc43)ccc21	8.33%

Compound	inhibition
COc1ccc(OCCCON2C(=O)c3ccccc3C2=O)cc1	3.44%
Cc1ccc(OCC(=O)N/N=C\c2ccco2)c(C)c1	5.38%
CCOCCOC(=O)C1=C(C)N(C)C(=O)NC1c1ccccc1F (stereo unspecified)	2.69%
O=C(NCc1ccccc1)C1CCCN(S(=O)(=O)c2cccs2)C1 (stereo unspecified)	3.39%
O=C(Nc1cc(-c2nn(CC(=O)N3CCCCC3)c(=O)c3ccccc23)ccc1N1CCOCC1)c1ccc(Cl)cc1	-11%
CC1CCCCC1NC(=O)C1CCCN1S(=O)(=O)c1cccc2nsnc12 (stereo unspecified)	10.7%
CC1CC(C)CN(C(=O)CSc2nnc(CSc3ncccn3)n2C)C1 (stereo unspecified)	1.36%
CCn1c(C)nc2cc(C(=O)NNS(=O)(=O)c3ccc(C)cc3C)ccc21	5.64%
COc1ccc(-n2c(C)csc2=S)cc1	1.97%
CCCCCN1CC(O)=C(c2ccccc2)C1=N	-12.2%
O=C(Nc1cc2ccccc2oc1=O)C1CCCCC1	6%
Cc1nnc(SCC(=O)N2CCc3ccccc3C2)s1	-10.1%
Cc1ccc(CNC(=O)CCNS(=O)(=O)c2cccc3nonc23)cc1	7.33%
Cc1ccc(-n2c(CNc3ccc(F)cc3)nnc2SCC(=O)N2CCOCC2)cc1	0.69%
CCOC(=O)c1c(NC(C)=O)sc2c(O)c(Br)ccc12	5.45%
CCOC(=O)CN(Cc1ccc(OC)c(OC)c1)S(=O)(=O)c1ccc(OC)cc1	8.43%
CS(=O)(=O)N(CC(=O)N1CCN(Cc2ccccc2)CC1)c1ccc2c(c1)OCCO2	21.1%
COc1ccc(C2C(C#N)=C(/N=C/N3CCOCC3)OC3=C2C(=O)CC(C)(C)C3)cc1OC (stereo unspecified)	8.48%
COC(=O)CSc1snnc1-c1ccc(Cl)c(Cl)c1	5.67%
